# Source: PubChem
# A selection: hits, their analogues and other compounds. The true share with any hit is near 8.9%.
# DRD3 antagonist – qHTS of D3 Dopamine Receptor Antagonist: qHTS; D3R cells, DiscoveRx beta-arrestin luminescence, antagonist mode; hits give low values; max response, negative = inhibition, %; 2.5% of 360,000 active; in the data active = max response below about -50%; inconclusive = no clear call, values can overlap the other calls; note: % is set by controls: 0 for no effect and ±100 for the full control effect
# Target sequence (P35462 whole entry, looked up): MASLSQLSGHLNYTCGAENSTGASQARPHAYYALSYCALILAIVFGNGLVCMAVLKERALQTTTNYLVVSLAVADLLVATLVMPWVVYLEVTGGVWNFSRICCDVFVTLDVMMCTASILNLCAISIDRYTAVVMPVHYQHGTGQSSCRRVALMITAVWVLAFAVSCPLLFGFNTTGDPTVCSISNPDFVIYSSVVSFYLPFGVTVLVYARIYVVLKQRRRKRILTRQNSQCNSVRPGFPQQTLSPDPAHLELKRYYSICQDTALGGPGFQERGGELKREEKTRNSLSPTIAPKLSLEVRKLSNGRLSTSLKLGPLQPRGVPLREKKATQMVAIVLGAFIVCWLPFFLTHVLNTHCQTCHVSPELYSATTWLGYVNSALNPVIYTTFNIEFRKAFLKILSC
#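 Cells expressing the human receptor were seeded at 1500 cells/well, incubated overnight at 37 degrees C in 5% CO2, then exposed to library compounds with dopamine controls for 90 minutes at 37 degrees C before luminescent detection.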
# MCF10A rerep – A quantitative high throughput screen for small molecules that induce DNA re-replication in MCF 10a normal breast cells | MCF 10A DNA re-replication, Hoechst nuclear intensity, 48 h | Potency, µM (titrated, usually from 46.1 µM), inactives show at the highest dose activity, positive = re-replication, actives largely listed as activators | 2.9% of 350,000 active; note: potency is the fitted concentration of half-maximal effect; % of control where 0% means no effect; nearly all actives have a fitted effect of over 50% in size
# SW480 rereplic – A quantitative high throughput screen for small molecules that induce DNA re-replication in SW480 colon adenocarcinoma cells. SW480 DNA re-replication, Hoechst DNA content imaging, 48 h. 1.8% of 340,000 active. Potency, µM (top dose mostly 46.1 µM), without a hit: at the highest dose re-replication activation, actives largely listed as activators; note: potency is the fitted concentration of half-maximal effect; % of control where 0% means no effect; nearly all actives have a fitted effect of over 55% in size
#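 250 cells/well; 23 nL cpd via pin tool; 48 hr, 37 C, 5% CO2; Hoechst 40 min; imager read of total nuclear intensity, ex 405/em 500-530 nm.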
# KB-3-1 tox – qHTS assay for MDR1-selective chemotherapeutics: Primary screen using the parental adenocarcinoma cell KB-3-1; KB-3-1 viability, CellTiter-Glo ATP luminescence, 72 h; Potency, µM (top dose mostly 46.1 µM), hits mostly cytotoxic; 1.4% of 400,000 active; note: potency is the fitted concentration of half-maximal effect; % is set by controls: 0 for no effect and ±100 for the full control effect; nearly all actives have a fitted effect of over 60% in size
#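 Cytotoxicity in the drug-sensitive parental line KB-3-1 was scored as loss of CellTiter-Glo luminescence following 72 h incubation with compound. Values come from curve fitting of normalized concentration-response data.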
# D3 ag – qHTS of D3 Dopamine Receptor Agonist: qHTS; D(3) dopamine receptor (Homo sapiens), P35462; D3R DiscoveRx beta-arrestin cells, luminescence, 90 min; max activation, %; 0.58% of 410,000 active; AID 652048, 2013; in the data active = max activation above about 30%; note: 0% is about no effect
#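 Cells at 1500/well, incubated overnight, then treated with pinned compounds (dopamine as control) for 90 min at 37 degrees C. DiscoveRx reagent added for 30 - 60 minutes at room temperature; luminescence read.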
# KB-V1 cytotox – qHTS assay for MDR1-selective chemotherapeutics: Primary screen using the drug-selected MDR subline cells KB-V1 | 3.4% of 400,000 active | AID 1347076, 2019 | Potency, µM (doses to about 46.1 µM), most hits filed as cytotoxic | KB-V1 MDR cells viability, CellTiter-Glo, 72 h; note: potency is the fitted concentration of half-maximal effect; % is set by controls: 0 for no effect and ±100 for the full control effect; nearly all actives have a fitted effect of over 60% in size
#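 Potencies derive from concentration-effect curves fitted to normalized luminescence (CellTiter-Glo) of KB-V1 cells treated for 72 h at 37 degrees C in phenol-red-free DMEM containing 10% FBS.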
# Starred values were filed as active, the others as inactive; i = inactive; ? = inconclusive; . = no result shown. Unless noted, calls come from the whole dose curve; as a rule, active = well fitted curve in the direction sought with a large enough effect; inconclusive = small, poorly fitted or top-dose-only effect, or another doubt; inactive = no such curve, though single readings can be large; an effect the other way counts as inactive or inconclusive.
SMILES,DRD3 antagonist,MCF10A rerep,SW480 rereplic,KB-3-1 tox,D3 ag,KB-V1 cytotox
CCOC(=O)N1CCN(C(=O)c2ccc(CSc3ccc(Cl)cc3)cc2)CC1,-15,0%,0%,i,3,i
COc1cccc(NC(CNS(=O)(=O)c2ccc(C)cc2)c2ccccc2)c1 (configuration not stated),.,.,.,?,5,18µM*
COc1ccc(N2CC(NC(=O)c3ccc4c(c3)OCO4)CC2=O)cc1OC (configuration not stated),.,.,.,i,3,i
COc1ccc(-c2n[nH]c(=S)n2-c2ccc(C)cc2)cc1,-12,-2%,3%,i,3,i
COc1ccc(C(=O)c2sc3nc(C)cc(-c4cccs4)c3c2N)cc1OC,11,5.2µM*,?,i,52*,?
Cc1ccc(NC(=O)C2CCCN(c3ncccn3)C2)c(C)c1 (configuration not stated),-6,-33%,-20%,i,4,i
CCOC(=O)c1sc(NC(=O)CSc2nnnn2-c2ccccc2)nc1C,-19,-29%,?,i,0,i
Cc1[nH]c2ccccc2c1CN1CCC(Cc2ccccc2)CC1,?,21%,?,i,-24,18µM*
Cc1ccccc1C(=O)NC1CCN(Cc2nnnn2Cc2ccccc2)CC1,-17,6%,-7%,i,-3,?
O=C(Nc1nc([C@@H]2O[C@H](CO)[C@@H](O)[C@H](O)[C@H]2O)cs1)NC(c1ccccc1)c1ccccc1,23,.,.,18µM*,5,i
O=C(Cn1cnc2sc3c(c2c1=O)CCCC3)NCC(=O)Nc1c(F)cccc1F,20,-3%,16µM*,i,-13,i
Cc1ccc(-c2cnc(C3CC3)o2)cc1S(=O)(=O)Nc1cccc(C#N)c1,.,.,.,i,-8,?
CCN(CC)c1ccc(NC(=O)C2CCN(c3nnc(-n4cccc4)s3)CC2)c(C)c1,.,.,.,?,0,i
CC(=O)N1CCC(N(Cc2ccc(C)o2)C(=O)Nc2ccc(C)cc2)CC1,.,.,.,i,6,i
COc1ccc(S(=O)(=O)N2CCOCC2)cc1NC(=O)COc1ccc(C)cc1,-2,-3%,9%,.,-7,.
CCOc1ccc(CCNC(=O)c2cc3c(-c4ccccc4F)nn(C)c3s2)cc1OCC,.,.,.,?,27,i
Cc1ccccc1CSCCNC(=O)CSCc1ccc([N+](=O)[O-])cc1,-14,-2%,-13%,i,-7,16µM*
O=[N+]([O-])c1cc(S(=O)(=O)Nc2ccc(Cl)cc2)ccc1N/N=C/c1ccncc1,?,4.1µM*,4%,i,-3,i
CCN(CC)S(=O)(=O)c1ccc2c(c1)N(CC(=O)Nc1ccc(C)cc1C)C(=O)C1CCCN21 (configuration not stated),.,.,.,i,3,i
COc1ccc([N+](=O)[O-])cc1NC(=O)CCN1CCN(c2ccccc2)CC1,-25,-2%,-145%,i,75*,?
O=C(Nc1ccc2nc(-c3ccccc3)[nH]c2c1)c1cccs1,-17,4%,8%,i,-11,i
O=C(CCN1C(=O)/C(=C\c2ccccc2Cl)SC1=S)N1CCN(c2ccccc2)CC1,-21,6.5µM*,-2%,?,-2,?
Cc1c(O)ccc2c(CN(C)Cc3ccccc3)cc(=O)oc12,26,-36%,18µM*,i,-5,i
CCOCCCNC(=S)NCCNc1nc2c(C)cccc2cc1C#N,-27,?,?,i,-11,i
CCCn1c(O)c(/C=C2\C=NN=C2c2ccccc2)sc1=S,-14,9.2µM*,9%,i,-1,?
SMILES,DRD3 antagonist,MCF10A rerep,SW480 rereplic,KB-3-1 tox,D3 ag,KB-V1 cytotox
Cc1cc2c(cc(C(=O)OCC(=O)NCc3cccs3)n2C(C)C)o1,-17,2.9µM*,8.2µM*,9.2µM*,-18,?
CC(=O)c1cccc(NC(=O)Nc2cnn(Cc3ccc(Cl)cc3Cl)c2)c1,13,?,-2%,?,-2,18µM*
Cn1cccc1Cc1nnc(SCC(=O)N2CCN(c3ccccc3)CC2)n1-c1ccc(F)cc1,12,14%,-6%,i,5,12µM*
COC(=O)c1cc(NC(=O)Cn2ncc3c2-c2ccccc2OC3)cc(C(=O)OC)c1,.,.,.,i,9,i
CO/N=C/c1ccc(N2CCN(C(=O)c3cccc(C(F)(F)F)c3)CC2)c([N+](=O)[O-])c1,45,8%,?,?,52*,10µM*
Cc1ccc(S(=O)(=O)N2CCCC2CNC(=O)C(=O)NCc2cccs2)cc1 (configuration not stated),-7,18%,?,?,-7,13µM*
CCc1ccc(NC(=O)Cn2cc(S(=O)(=O)N3CCCC3)c(S(=O)(=O)N3CCCC3)c2)cc1,.,.,.,i,7,i
O=C(Nc1ccc2c(c1)OCO2)c1cnn2c(C(F)(F)F)cc(-c3ccco3)nc12,10,-1%,0%,i,2,i
O=C(Cn1ccc(NC(=O)OCc2ccccc2)nc1=O)NCCCn1ccnc1,10,-27%,0%,i,0,i
N=c1c(C(=O)NCC2CCCO2)cc2c(=O)n3ccccc3nc2n1C1CCCC1 (configuration not stated),2,5.2µM*,?,i,6,i
Cc1cccc(C)c1NC(=O)CSc1nc(-c2ccco2)cc(C(F)(F)F)n1,17,8%,21µM*,i,14,i
Cc1cc(/C=C2\SC(=S)NC2=O)c(C)n1-c1cccc(O)c1,?,12%,6%,i,-4,i
O=C(CCl)N(c1ccccc1)c1c[nH]c2ccccc12,16,15µM*,?,16µM*,7,16µM*
C=Cc1c(C)c2cc3nc(cc4[nH]c(cc5nc(cc1[nH]2)C(C)=C5CCC(=O)O)c(CCC(=O)OC)c4C)[C@@]1(C)C3=CC=C(C(=O)OC)[C@H]1C(=O)OC (tested in a mixture with another compound),.,7%,-1%,.,.,.
c1csc(-c2csc3ncnc(NCCCN4CCOCC4)c23)c1,-56*,0%,-1%,?,-17,3.3µM*
CC(=O)Oc1ccc2oc(/C=C/N(C)C)c([N+](=O)[O-])c2c1,-80*,-2%,-7%,i,-6,i
CC(C)NC(=O)C1=CC(c2ccc3c(c2)OCO3)=NS(=O)(=O)N1C,.,.,.,i,-1,i
